# Reference: PubChem BioAssay AID1159580 (chemical genetic matrix, 2015)
# “And” between values parts separate entries of the source, which are not always exact repeats. Equal entries are not always repeated. About 2,000 (36%) of roughly 5,500 compounds were called active. Inconclusive results (about 18%) are left out. This is one part of the list. A number with no mark means an inactive call. Rule as the data show it: active = normalized growth mostly below about 0.91 (no sharp cut-off); inconclusive = no clear call, values can overlap the other calls; inactive = mostly above about 0.92.
# Test: chemical genetic growth profiling, strain panel (AID 1159580);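 also: tested at 20 µM; growth read once vehicle control cultures reached saturation at 30 °C; 1 = growth at the plate median or of vehicle wells; lower values mean less growth of the strain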
# Details: growth OD
smiles,measurement,setting,value
CN(C)CCC=C1c2ccccc2C=Cc2ccccc21,normalized growth,"S. cerevisiae deletion strains, locus YKL009W, strain mrt4, hits give low values",0.959
same,normalized growth,"S. cerevisiae deletion strains, locus YKL068W, hits give low values",0.982
same,normalized growth,"S. cerevisiae deletion strains, locus YKL085W, strain MDH1 (second series), hits give low values",0.975
same,normalized growth,"S. cerevisiae deletion strains, locus YKL085W, strain MDH1, hits give low values",0.975
same,normalized growth,"S. cerevisiae deletion strains, locus YKL160W, strain elf1, hits give low values",0.958
same,normalized growth,"S. cerevisiae deletion strains, locus YKL190W, strain CNB1, hits give low values",0.977
same,normalized growth,"S. cerevisiae deletion strains, locus YKR001C, strain vps1, hits give low values",1.01
same,normalized growth,"S. cerevisiae deletion strains, locus YKR026C, strain gcn3, hits give low values",0.998
same,normalized growth,"S. cerevisiae deletion strains, locus YKR091W, strain srl3, hits give low values",0.971
same,normalized growth,"S. cerevisiae deletion strains, locus YLL001W, strain dnm1, hits give low values",1.01
same,normalized growth,"S. cerevisiae deletion strains, locus YLL026W, hits give low values",0.985
same,normalized growth,"S. cerevisiae deletion strains, locus YLL041C, strain sdh2, hits give low values",0.984
same,normalized growth,"S. cerevisiae deletion strains, locus YLR027C, strain aat2, hits give low values",0.98
same,normalized growth,"S. cerevisiae deletion strains, locus YLR039C, strain RIC1, hits give low values",1.35 [resistant] (active)
same,normalized growth,"S. cerevisiae deletion strains, locus YLR058C, strain SHM2, hits give low values",0.99
same,normalized growth,"S. cerevisiae deletion strains, locus YLR102C, strain apc9, hits give low values",0.985
same,normalized growth,"S. cerevisiae deletion strains, locus YLR113W, strain HOG1, hits give low values",1.04
same,normalized growth,"S. cerevisiae deletion strains, locus YLR221C, strain rsa3, hits give low values",1
same,normalized growth,"S. cerevisiae deletion strains, locus YLR258W, strain gsy2, hits give low values",0.989
same,normalized growth,"S. cerevisiae deletion strains, locus YLR262C, strain YPT6 (second series), hits give low values",1.02
same,normalized growth,"S. cerevisiae deletion strains, locus YLR262C, strain YPT6, hits give low values",1.53 [resistant] (active)
same,normalized growth,"S. cerevisiae deletion strains, locus YLR268W, strain sec22, hits give low values",0.99
same,normalized growth,"S. cerevisiae deletion strains, locus YLR320W, strain mms22, hits give low values",1.01
same,normalized growth,"S. cerevisiae deletion strains, locus YLR330W, strain CHS5, hits give low values",0.987
same,normalized growth,"S. cerevisiae deletion strains, locus YLR342W, strain FKS1 (second series), hits give low values",0.903
same,normalized growth,"S. cerevisiae deletion strains, locus YLR342W, strain FKS1, hits give low values",0.979
same,normalized growth,"S. cerevisiae deletion strains, locus YLR357W, strain rsc2, hits give low values",1.01
same,normalized growth,"S. cerevisiae deletion strains, locus YLR370C, strain arc18, hits give low values",0.988
same,normalized growth,"S. cerevisiae deletion strains, locus YLR371W, strain rom2, hits give low values",0.992
same,normalized growth,"S. cerevisiae deletion strains, locus YLR384C, strain iki3, hits give low values",0.991
same,normalized growth,"S. cerevisiae deletion strains, locus YLR418C, strain cdc73, hits give low values",0.811 (active)
same,normalized growth,"S. cerevisiae deletion strains, locus YML016C, strain PPZ1, hits give low values",0.996
same,normalized growth,"S. cerevisiae deletion strains, locus YML032C, strain rad52, hits give low values",1.01
same,normalized growth,"S. cerevisiae deletion strains, locus YML120C, strain ndi1, hits give low values",1
same,normalized growth,"S. cerevisiae deletion strains, locus YML124C, strain tub3, hits give low values",0.997
same,normalized growth,"S. cerevisiae deletion strains, locus YMR058W, strain fet3, hits give low values",0.968
same,normalized growth,"S. cerevisiae deletion strains, locus YMR078C, strain ctf18, hits give low values",0.984
same,normalized growth,"S. cerevisiae deletion strains, locus YMR125W, strain sto1, hits give low values",0.95
same,normalized growth,"S. cerevisiae deletion strains, locus YMR129W, hits give low values",0.99
same,normalized growth,"S. cerevisiae deletion strains, locus YMR205C, strain PFK2, hits give low values",1
same,normalized growth,"S. cerevisiae deletion strains, locus YMR223W, strain ubp8, hits give low values",0.951
same,normalized growth,"S. cerevisiae deletion strains, locus YMR231W, strain pep5, hits give low values",0.989
same,normalized growth,"S. cerevisiae deletion strains, locus YMR263W, strain SAP30, hits give low values",1
same,normalized growth,"S. cerevisiae deletion strains, locus YMR307W, strain GAS1, hits give low values",1.01 and 0.999
same,normalized growth,"S. cerevisiae deletion strains, locus YNL067W, strain RPL9B, hits give low values",0.994
same,normalized growth,"S. cerevisiae deletion strains, locus YNL071W, strain lat1, hits give low values",0.99
same,normalized growth,"S. cerevisiae deletion strains, locus YNL153C, strain GIM3, hits give low values",1.04 and 1
same,normalized growth,"S. cerevisiae deletion strains, locus YNL175C, strain NOP13, hits give low values",1.06
same,normalized growth,"S. cerevisiae deletion strains, locus YNL183C, strain NPR1, hits give low values",0.955
same,normalized growth,"S. cerevisiae deletion strains, locus YNL197C, strain WHI3, hits give low values",1.02
same,normalized growth,"S. cerevisiae deletion strains, locus YNL209W, strain ssb2, hits give low values",0.925 (active)
same,normalized growth,"S. cerevisiae deletion strains, locus YNL224C, strain SQS1, hits give low values",1.01
same,normalized growth,"S. cerevisiae deletion strains, locus YNL233W, strain BNI4, hits give low values",1.02
same,normalized growth,"S. cerevisiae deletion strains, locus YNL248C, strain rpa49, hits give low values",0.959
same,normalized growth,"S. cerevisiae deletion strains, locus YNL250W, strain rad50, hits give low values",0.985
same,normalized growth,"S. cerevisiae deletion strains, locus YNL271C, strain bni1, hits give low values",0.986
same,normalized growth,"S. cerevisiae deletion strains, locus YNL298W, strain CLA4, hits give low values",0.988
same,normalized growth,"S. cerevisiae deletion strains, locus YNL307C, strain MCK1, hits give low values",0.994
same,normalized growth,"S. cerevisiae deletion strains, locus YNL322C, strain KRE1 (second series), hits give low values",0.992
same,normalized growth,"S. cerevisiae deletion strains, locus YNL322C, strain KRE1, hits give low values",0.977
same,normalized growth,"S. cerevisiae deletion strains, locus YNR049C, strain mso1, hits give low values",0.978
same,normalized growth,"S. cerevisiae deletion strains, locus YNR052C, strain pop2, hits give low values",0.948
same,normalized growth,"S. cerevisiae deletion strains, locus YOL006C, strain TOP1, hits give low values",0.852
same,normalized growth,"S. cerevisiae deletion strains, locus YOL012C, strain htz1",0.956
same,normalized growth,"S. cerevisiae deletion strains, locus YOL147C, strain pex11, hits give low values",0.996
same,normalized growth,"S. cerevisiae deletion strains, locus YOR001W, strain rrp6, hits give low values",0.965
same,normalized growth,"S. cerevisiae deletion strains, locus YOR061W, strain CKA2, hits give low values",0.99
same,normalized growth,"S. cerevisiae deletion strains, locus YOR069W, strain VPS5, hits give low values",0.983
same,normalized growth,"S. cerevisiae deletion strains, locus YOR070C, strain gyp1, hits give low values",0.966
same,normalized growth,"S. cerevisiae deletion strains, locus YOR080W, strain dia2, hits give low values",0.98
same,normalized growth,"S. cerevisiae deletion strains, locus YOR083W, strain WHI5 (second series), hits give low values",1.08
same,normalized growth,"S. cerevisiae deletion strains, locus YOR083W, strain WHI5, hits give low values",0.945
same,normalized growth,"S. cerevisiae deletion strains, locus YOR106W, strain vam3, hits give low values",0.89
same,normalized growth,"S. cerevisiae deletion strains, locus YOR136W, strain idh2, hits give low values",1.03
same,normalized growth,"S. cerevisiae deletion strains, locus YOR144C, strain elg1, hits give low values",1
same,normalized growth,"S. cerevisiae deletion strains, locus YOR184W, strain ser1, hits give low values",1.04
same,normalized growth,"S. cerevisiae deletion strains, locus YOR231W, strain MKK1, hits give low values",1.02
same,normalized growth,"S. cerevisiae deletion strains, locus YOR265W, strain rbl2, hits give low values",0.983
same,normalized growth,"S. cerevisiae deletion strains, locus YOR270C, strain vph1, hits give low values",0.809
same,normalized growth,"S. cerevisiae deletion strains, locus YOR290C, strain snf2, hits give low values",0.958
same,normalized growth,"S. cerevisiae deletion strains, locus YOR316C, strain cot1, hits give low values",0.988
same,normalized growth,"S. cerevisiae deletion strains, locus YPL051W, strain arl3, hits give low values",0.964
same,normalized growth,"S. cerevisiae deletion strains, locus YPL078C, strain atp4, hits give low values",0.989
same,normalized growth,"S. cerevisiae deletion strains, locus YPL106C, strain sse1, hits give low values",0.927
same,normalized growth,"S. cerevisiae deletion strains, locus YPL240C, strain hsp82, hits give low values",0.985
same,normalized growth,"S. cerevisiae deletion strains, locus YPL241C, strain CIN2, hits give low values",0.978 and 1
same,normalized growth,"S. cerevisiae deletion strains, locus YPL256C, strain CLN2, hits give low values",1.01
same,normalized growth,"S. cerevisiae deletion strains, locus YPR119W, strain clb2, hits give low values",0.998
same,normalized growth,"S. cerevisiae deletion strains, locus YPR141C, strain kar3, hits give low values",0.987
same,normalized growth,"S. cerevisiae deletion strains, locus YPR163C, strain tif3, hits give low values",0.988
same,normalized growth,"S. cerevisiae deletion strains, locus YPR167C, strain met16, hits give low values",0.992
same,normalized growth,"S. cerevisiae deletion strains, strain wtn01, hits give low values",0.981
same,normalized growth,"S. cerevisiae strains, strain wild type, hits give low values",0.99
